# Source: the supplement of paper PMC12282887
# ± gives the standard deviation of the averaged measurements.
# Assays:
# Experiment in all cases: promoter activity interaction Z-score (Lux/OD deviation from empty-vector control); higher = stronger promoter induction by the compound
# [1] = tested on: E. coli BW25113 acrABp lux reporter
# Outline: (§1)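 E. coli BW25113, as wild type or one of three single-gene deletion strains, carried low-copy luxCDABE promoter reporters and grew in 40 µl LB Lennox in 384-well plates at 37°C, with OD600 and luminescence read every 30 min for 12 h. Each compound was run at four 1:2 dilutions in biological duplicates, integration spanned 0–8 h for wild type and 1–9 h for deletion strains, and wells under 10% of the median growth value were dropped. The score is the Z-transformed residual of growth-normalised luminescence fitted against a control.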
# [2] = tested on: E. coli BW25113 micFp lux reporter
# Outline: as §1
# [3] = tested on: E. coli BW25113 ompFp lux reporter
# Outline: as §1
# [4] = tested on: E. coli BW25113 robp lux reporter
# Outline: as §1
# [5] = tested on: E. coli BW25113 soxSp lux reporter
# Outline: as §1
# [6] = tested on: E. coli BW25113 tolCp lux reporter
# Outline: as §1
# [7] = 0.12 µg/ml, genetic background: wild type
# [8] = 0.12 µg/ml, genetic background: ΔmarA
# [9] = 0.12 µg/ml, genetic background: Δrob
# [10] = 0.12 µg/ml, genetic background: ΔsoxS
# [11] = 0.24 µg/ml, genetic background: wild type
# [12] = 0.24 µg/ml, genetic background: ΔmarA
# [13] = 0.24 µg/ml, genetic background: Δrob
# [14] = 0.24 µg/ml, genetic background: ΔsoxS
# [15] = 0.48 µg/ml, genetic background: wild type
# [16] = 0.48 µg/ml, genetic background: ΔmarA
# [17] = 0.48 µg/ml, genetic background: Δrob
# [18] = 0.48 µg/ml, genetic background: ΔsoxS
# [19] = 1 µg/ml, genetic background: wild type
# [20] = 1 µg/ml, genetic background: ΔmarA
# [21] = 1 µg/ml, genetic background: ΔsoxS
smiles,measurement,setting,value
O=C(N[C@H](CO)[C@H](O)c1ccc([N+](=O)[O-])cc1)C(Cl)Cl [Chloramphenicol],promoter activity interaction Z-score,[1]; [7],0.22 ± 0.098
same,promoter activity interaction Z-score,[1]; [8],-0.0897 ± 1
same,promoter activity interaction Z-score,[1]; [9],0.368 ± 0.066
same,promoter activity interaction Z-score,[1]; [10],0.272 ± 0.11
same,promoter activity interaction Z-score,[1]; [11],0.636 ± 0.41
same,promoter activity interaction Z-score,[1]; [12],-0.23 ± 0.65
same,promoter activity interaction Z-score,[1]; [13],0.312 ± 0.071
same,promoter activity interaction Z-score,[1]; [14],0.433 ± 0.24
same,promoter activity interaction Z-score,[1]; [15],1.1 ± 0.056
same,promoter activity interaction Z-score,[1]; [16],-0.541 ± 0.59
same,promoter activity interaction Z-score,[1]; [17],0.7917 ± 0.0062
same,promoter activity interaction Z-score,[1]; [18],1.11 ± 0.52
same,promoter activity interaction Z-score,[1]; [19],1.46 ± 0.021
same,promoter activity interaction Z-score,[1]; [20],-1.09 ± 0.82
same,promoter activity interaction Z-score,[1]; [21],0.0905
same,promoter activity interaction Z-score,[2]; [7],-0.122 ± 0.054
same,promoter activity interaction Z-score,[2]; [8],-0.0498 ± 0.071
same,promoter activity interaction Z-score,[2]; [9],-0.238 ± 0.013
same,promoter activity interaction Z-score,[2]; [10],0.0558 ± 0.064
same,promoter activity interaction Z-score,[2]; [11],0.0837 ± 0.14
same,promoter activity interaction Z-score,[2]; [12],-0.057 ± 0.033
same,promoter activity interaction Z-score,[2]; [13],-0.128 ± 0.036
same,promoter activity interaction Z-score,[2]; [14],-0.0814 ± 0.0056
same,promoter activity interaction Z-score,[2]; [15],-0.548 ± 0.11
same,promoter activity interaction Z-score,[2]; [16],-0.166 ± 0.013
same,promoter activity interaction Z-score,[2]; [17],0.103 ± 0.18
same,promoter activity interaction Z-score,[2]; [18],0.183 ± 0.15
same,promoter activity interaction Z-score,[2]; [19],-1.17 ± 0.016
same,promoter activity interaction Z-score,[2]; [20],-0.119 ± 0.29
same,promoter activity interaction Z-score,[2]; [21],-0.534
same,promoter activity interaction Z-score,[3]; [7],0.809 ± 0.57
same,promoter activity interaction Z-score,[3]; [8],0.473 ± 0.32
same,promoter activity interaction Z-score,[3]; [9],0.576 ± 0.47
same,promoter activity interaction Z-score,[3]; [10],1.1 ± 0.088
same,promoter activity interaction Z-score,[3]; [11],1.81 ± 0.86
same,promoter activity interaction Z-score,[3]; [12],1.78 ± 0.49
same,promoter activity interaction Z-score,[3]; [13],1.2 ± 0.46
same,promoter activity interaction Z-score,[3]; [14],1.55 ± 0.91
same,promoter activity interaction Z-score,[3]; [15],0.1844 ± 0.0012
same,promoter activity interaction Z-score,[3]; [16],1.34 ± 0.83
same,promoter activity interaction Z-score,[3]; [17],0.797 ± 0.094
same,promoter activity interaction Z-score,[3]; [18],1.6 ± 0.38
same,promoter activity interaction Z-score,[3]; [19],-1.42 ± 0.36
same,promoter activity interaction Z-score,[3]; [20],-1.37 ± 0.11
same,promoter activity interaction Z-score,[3]; [21],-0.525
same,promoter activity interaction Z-score,[4]; [7],-0.00573 ± 0.3
same,promoter activity interaction Z-score,[4]; [8],-0.626 ± 0.41
same,promoter activity interaction Z-score,[4]; [9],-0.328 ± 0.36
same,promoter activity interaction Z-score,[4]; [10],0.732 ± 0.14
same,promoter activity interaction Z-score,[4]; [11],-0.692 ± 0.34
same,promoter activity interaction Z-score,[4]; [12],-0.0133 ± 0.15
same,promoter activity interaction Z-score,[4]; [13],-0.61 ± 0.2
same,promoter activity interaction Z-score,[4]; [14],-0.218 ± 0.31
same,promoter activity interaction Z-score,[4]; [15],-1.41 ± 0.4
same,promoter activity interaction Z-score,[4]; [16],-0.957 ± 0.41
same,promoter activity interaction Z-score,[4]; [17],-1.44 ± 0.12
same,promoter activity interaction Z-score,[4]; [18],-1.17 ± 0.88
same,promoter activity interaction Z-score,[4]; [19],-2.19 ± 0.21
same,promoter activity interaction Z-score,[4]; [20],-1.15 ± 0.94
same,promoter activity interaction Z-score,[5]; [7],-0.0492 ± 0.039
same,promoter activity interaction Z-score,[5]; [8],0.159 ± 0.13
same,promoter activity interaction Z-score,[5]; [9],0.217 ± 0.045
same,promoter activity interaction Z-score,[5]; [10],0.238 ± 0.14
same,promoter activity interaction Z-score,[5]; [11],0.299 ± 0.018
same,promoter activity interaction Z-score,[5]; [12],0.529 ± 0.11
same,promoter activity interaction Z-score,[5]; [13],0.189 ± 0.096
same,promoter activity interaction Z-score,[5]; [14],0.422 ± 0.29
same,promoter activity interaction Z-score,[5]; [15],0.645 ± 0.3
same,promoter activity interaction Z-score,[5]; [16],0.914 ± 0.026
same,promoter activity interaction Z-score,[5]; [17],0.721 ± 0.017
same,promoter activity interaction Z-score,[5]; [18],1.45 ± 1.5
same,promoter activity interaction Z-score,[5]; [19],1.67 ± 0.091
same,promoter activity interaction Z-score,[5]; [20],2.38 ± 0.034
same,promoter activity interaction Z-score,[5]; [21],1.71 ± 1.7
same,promoter activity interaction Z-score,[6]; [7],0.142 ± 1.1
same,promoter activity interaction Z-score,[6]; [8],-0.0323 ± 0.44
same,promoter activity interaction Z-score,[6]; [9],0.149 ± 0.77
same,promoter activity interaction Z-score,[6]; [10],-0.831 ± 0.55
same,promoter activity interaction Z-score,[6]; [11],0.339 ± 0.15
same,promoter activity interaction Z-score,[6]; [12],0.367 ± 0.84
same,promoter activity interaction Z-score,[6]; [13],-0.202 ± 1.4
same,promoter activity interaction Z-score,[6]; [14],0.0632 ± 1
same,promoter activity interaction Z-score,[6]; [15],0.356 ± 1.2
same,promoter activity interaction Z-score,[6]; [16],0.168 ± 0.82
same,promoter activity interaction Z-score,[6]; [17],-0.0545 ± 0.19
same,promoter activity interaction Z-score,[6]; [18],2.03 ± 0.53
same,promoter activity interaction Z-score,[6]; [19],-0.0529 ± 0.35
same,promoter activity interaction Z-score,[6]; [20],-0.256 ± 0.82
same,promoter activity interaction Z-score,[6]; [21],1.66 ± 0.93
